# From paper PMC8384837, “Expanding the binding specificity for RNA recognition by a PUF domain”
# Changes are numbered by the printed parent chain.
# What was measured:
# Assay in all cases: yeast three-hybrid, YBZ-1, SC-Leu-His + 0.5 mM 3-AT, 4 days
# Details in all cases: tags: N-Gal4 AD-HA kept; label: inside an RPR1-promoter hybrid RNA with tandem MS2 sites; ssRNA
# [1] = target: PUM1 PUF domain R8-QWN (Homo sapiens, UniProt Q14671 828-1176, N1122Q;Y1123W;Q1126N)
# Summary of the method: (§1)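 Repeat regions from input (SC-Leu) and selection (SC-Leu-His + 0.5 mM 3-AT) plates were PCR-amplified and Illumina-sequenced after four days of growth. The cells were strain YBZ-1 with a LexA–MS2 coat fusion and a HIS3 reporter, co-expressing Pumilio-1 PUF domain libraries and matching RNA elements from a centromeric plasmid. The interaction score is the log change in variant frequency from input to selection, taken in log2 with a pseudocount of 1 for absent variants.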
# [2] = target: T1, PUM1 PUF domain R6-TYE (Homo sapiens, UniProt Q14671 828-1176, N1043T;Q1047E)
# T1 sequence: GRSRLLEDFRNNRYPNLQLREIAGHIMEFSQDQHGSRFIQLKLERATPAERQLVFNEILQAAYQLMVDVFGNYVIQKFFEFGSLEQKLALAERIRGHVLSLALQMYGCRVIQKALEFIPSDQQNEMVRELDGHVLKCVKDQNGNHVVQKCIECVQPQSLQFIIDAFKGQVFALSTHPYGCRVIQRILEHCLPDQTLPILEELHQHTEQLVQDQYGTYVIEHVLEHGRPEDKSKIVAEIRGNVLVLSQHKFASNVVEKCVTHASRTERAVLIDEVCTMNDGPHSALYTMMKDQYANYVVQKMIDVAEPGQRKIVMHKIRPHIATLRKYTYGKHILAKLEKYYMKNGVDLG
# Summary of the method: as §1
# [3] = target: T2, PUM1 PUF domain R6-TWL (Homo sapiens, UniProt Q14671 828-1176, N1043T;Y1044W;Q1047L)
# T2 sequence: T1 sequence with Y217W, E220L
# Summary of the method: as §1
# [4] = target: PUM1 PUF domain R5-SNR (Homo sapiens, UniProt Q14671 828-1176, C1007S;R1008N;Q1011R)
# Summary of the method: as §1
# [5] = target: PUM1 PUF domain R5-DQR (Homo sapiens, UniProt Q14671 828-1176, C1007D;R1008Q;Q1011R)
# Summary of the method: as §1
# [6] = target: PUM1 PUF domain R5-NDI (Homo sapiens, UniProt Q14671 828-1176, C1007N;R1008D;Q1011I)
# Summary of the method: as §1
# [7] = target: PUM1 PUF domain R5-KYF (Homo sapiens, UniProt Q14671 828-1176, C1007K;R1008Y;Q1011F)
# Summary of the method: as §1
# [8] = target: PUM1 PUF domain R3-ARC (Homo sapiens, UniProt Q14671 828-1176, C935A;Q939C)
# Summary of the method: as §1
# [9] = target: PUM1 PUF domain R1-GRS (Homo sapiens, UniProt Q14671 828-1176, S863G;Q867S)
# Summary of the method: as §1
# [10] = target: PUM1 PUF domain R8-LWK (Homo sapiens, UniProt Q14671 828-1176, N1122L;Y1123W;Q1126K)
# Summary of the method: as §1
sequence,measurement,setting,value
GGCUAGAACUAGUGGAUCCCCCGGCGCCCGGCGGCUCGAGCCCGGGUAAGCGUAAAUAGUCUGCAUGCCGCCGGGCGCCAUGCCUGCAGGUCGACUCUAGAAAACAUG,binding signal,[1],3.25 log2 enrichment (interaction score)
GGCUAGAACUAGUGGAUCCCCCGGCGCCCGGCGGCUCGAGCCCGGGUAAGUGAAAAUAGUCUGCAUGCCGCCGGGCGCCAUGCCUGCAGGUCGACUCUAGAAAACAUG,binding signal,[2],3.51 log2 enrichment (interaction score)
same,binding signal,[3],5.21 log2 enrichment (interaction score)
GGCUAGAACUAGUGGAUCCCCCGGCGCCCGGCGGCUCGAGCCCGGGUAAGUGUCAAUAGUCUGCAUGCCGCCGGGCGCCAUGCCUGCAGGUCGACUCUAGAAAACAUG,binding signal,[4],6.17 log2 enrichment (interaction score)
same,binding signal,[5],3.91 log2 enrichment (interaction score)
GGCUAGAACUAGUGGAUCCCCCGGCGCCCGGCGGCUCGAGCCCGGGUAAGUGUUAAUAGUCUGCAUGCCGCCGGGCGCCAUGCCUGCAGGUCGACUCUAGAAAACAUG,binding signal,[6],3.04 log2 enrichment (interaction score)
same,binding signal,[7],3.92 log2 enrichment (interaction score)
same,binding signal,[4],4.01 log2 enrichment (interaction score)
same,binding signal,[5],1.66 log2 enrichment (interaction score)
GGCUAGAACUAGUGGAUCCCCCGGCGCCCGGCGGCUCGAGCCCGGGUAAGUGUAAUUAGUCUGCAUGCCGCCGGGCGCCAUGCCUGCAGGUCGACUCUAGAAAACAUG,binding signal,[8],1.82 log2 enrichment (interaction score)
GGCUAGAACUAGUGGAUCCCCCGGCGCCCGGCGGCUCGAGCCCGGGUAAGUGUAAGUAGUCUGCAUGCCGCCGGGCGCCAUGCCUGCAGGUCGACUCUAGAAAACAUG,binding signal,[8],0.43 log2 enrichment (interaction score)
GGCUAGAACUAGUGGAUCCCCCGGCGCCCGGCGGCUCGAGCCCGGGUAAGUGUAAAUCGUCUGCAUGCCGCCGGGCGCCAUGCCUGCAGGUCGACUCUAGAAAACAUG,binding signal,[9],2.75 log2 enrichment (interaction score)
GGCUAGAACUAGUGGAUCCCCCGGCGCCCGGCGGCUCGAGCCCGGGUAAGUGUAAAUAGUCUGCAUGCCGCCGGGCGCCAUGCCUGCAGGUCGACUCUAGAAAACAUG,binding signal,[10],4.16 log2 enrichment (interaction score)
same,binding signal,[3],0.99 log2 enrichment (interaction score)
same,binding signal,[8],3.8 log2 enrichment (interaction score)
